Screens (PubChem BioAssay)
DT40 TDP1 CPT: growth inhibition of DT40 Tdp1-/-;hTDP1 cells with camptothecin (screen for TDP1 inhibitors) | 12% of 420,000 active | chicken DT40 Tdp1-/-;hTDP1 cells + 20 nM CPT, ATP luminescence, 48 h | AID 686979 | Potency, µM (highest dose often 46.2 µM), for the others: at the top dose activity change, negative = growth inhibition, actives largely listed as inhibitors; also: % is scaled to controls: 0 for no effect and ±100 for the full control effect; nearly all actives have a fitted effect of over 55% in size
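Chicken DT40 Tdp1-/- cells stably complemented with human TDP1 were seeded at 400 cells/well in medium containing 20 nM camptothecin, exposed to pin-transferred compounds, and grown at 37 °C for at least 48 hr. Viability was read as ATP luminescence.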
TDP1 cell noCPT: qHTS for Inhibitors of human tyrosyl-DNA phosphodiesterase 1 (TDP1): qHTS in cells in absence of CPT | 15% of 420,000 active | DT40 Tdp1-/- hTDP1 cells, no CPT, ATP luminescence, 48 h | Potency, µM (highest dose often 46.2 µM), inactives show at the highest dose activity change, negative = growth inhibition, usual class: inhibitors; also: % is scaled to controls: 0 for no effect and ±100 for the full control effect; nearly all actives have a fitted effect of over 55% in size
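Compound effects on proliferation are scored in DT40 Tdp1-/-;hTDP1 cells in the absence of CPT. ATP levels (CellTiter-Glo luminescence) are recorded after a ≥48 hr, 37 °C incubation.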
ClpP mod: qHTS Assay for Activators of ClpP. purified B. subtilis ClpP, FRET peptide cleavage, 20 min. 1.9% of 340,000 active. AID 651965, 2013. Potency, µM (top dose mostly 57.5 µM), for inactives: top-dose activity change, negative = active; active = well fitted falling curve with a large enough effect; inconclusive = small, poorly fitted or top-dose-only effect; inactive = no such curve, though single readings can be large or run the other way; also: the source files actives as falling curves though it sought activators and does not explain the sign; nearly all actives have a fitted effect of over 65% in size
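Buffer: 100 mM Tris/HCl pH8, 100 mM KCl, 0.05% low protease BSA, 2.5% glycerol, 0.01% Tween-20. ClpP 10 microg/mL final; 20 min RT; delta FRET normalized to ADEP and DMSO controls.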
TDP1 inh: TDP1 (human) enzyme inhibition; recombinant TDP1, AlphaScreen DNA substrate cleavage; Potency, µM (doses to about 130 µM), inactives show top-dose activity change, negative = inhibition, actives largely listed as inhibitors; 0.28% of 350,000 active; also: % is scaled to controls: 0 for no effect and ±100 for the full control effect; nearly all actives have a fitted effect of over 40% in size
Target sequence (Q9NUW8 whole entry, looked up): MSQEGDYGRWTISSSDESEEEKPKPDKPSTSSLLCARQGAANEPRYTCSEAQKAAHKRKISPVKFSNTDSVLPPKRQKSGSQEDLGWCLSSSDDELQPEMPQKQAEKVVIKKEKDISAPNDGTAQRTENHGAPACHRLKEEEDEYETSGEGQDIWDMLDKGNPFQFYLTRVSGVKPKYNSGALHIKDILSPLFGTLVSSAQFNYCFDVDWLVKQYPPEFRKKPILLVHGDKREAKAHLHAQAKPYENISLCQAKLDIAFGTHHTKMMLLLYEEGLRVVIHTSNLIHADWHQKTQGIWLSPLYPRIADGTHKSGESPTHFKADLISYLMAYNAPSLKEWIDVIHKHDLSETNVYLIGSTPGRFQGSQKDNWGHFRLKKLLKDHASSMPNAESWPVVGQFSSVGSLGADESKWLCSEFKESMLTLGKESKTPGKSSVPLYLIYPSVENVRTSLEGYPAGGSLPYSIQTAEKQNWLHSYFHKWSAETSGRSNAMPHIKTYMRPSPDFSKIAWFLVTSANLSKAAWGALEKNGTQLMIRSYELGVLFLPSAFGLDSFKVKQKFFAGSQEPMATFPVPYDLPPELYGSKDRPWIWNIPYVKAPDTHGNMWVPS
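Here, a 5' biotin and 3' phosphotyrosine-FITC DNA oligonucleotide reports Tdp1 activity: intact substrate bridges AlphaScreen beads, while cleavage leaves a 3' phosphate and drops signal. All incubations at room temperature.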
Numbers without * were called inactive; u = inconclusive; x = no result shown; [ ] = dose if it differs, or a comment. This is a sample that favours compounds with a hit; in the whole collection about 17% have one here. Unless noted, calls follow the shape of the dose curve; as a rule, active = well fitted curve in the direction sought with a large enough effect; inconclusive = small, poorly fitted or top-dose-only effect, or another doubt; inactive = no such curve, though single readings can be large; an effect the other way counts as inactive or inconclusive. Potency is read from the fitted curve at half-maximal effect.

SMILES	DT40 TDP1 CPT	TDP1 cell noCPT	ClpP mod	TDP1 inh
CC(C)=CCC[C@H](C)CC1Cc2[nH]c(=S)[nH]c(=O)c2C(c2ccc(Cl)cc2)O1 (stereo partly drawn)	u	u	-4.6%	x
CCN(CC(=O)NCc1ccc(Cl)cc1)C(=O)COc1ccc(Cl)cc1Br	-23.6%	-21.3%	-0.4%	x
O=C1CCc2cc([S+](=O)([O-])Nc3ccc(N[S+](=O)([O-])c4ccc5c(c4)CCC(=O)N5)cc3)ccc2N1	x	x	x	-0.4%
c1ccc(-c2ccc3ncccc3n2)cc1	-24.7%	u	-13.4%	x
CCc1nn(-c2ccccc2)c2nc(-c3ccccc3OC)c3cc(OC)c(OC)cc3c12	18.4µM*	16.4µM*	4.4%	-8.4%[12.3 µM]
COc1cc(NC(=O)Cn2c(=O)ccc3cc(S(=O)(=O)N4CCCC4)ccc32)cc(OC)c1	u	14.6µM*	-2.5%	1.1%
COc1ccc(S(=O)(=O)N(C(=O)c2ccncc2)c2ccc3oc(C)c(C(C)=O)c3c2)cc1	3.66µM*	2.31µM*	-4.4%	x
Cc1ccc(S(=O)(=O)Nc2cccc(C(=O)N3CCC(C(N)=O)CC3)c2)cc1	-12.9%	-5.9%	3.1%	-1.0%[56.1 µM]
CCOC(=O)/C=c1\s/c(=C\c2sccc2C)c(=O)n1CC(=O)NCc1ccc(C)cc1	x	x	x	2.4%
CCOC(=O)c1c(-c2ccccc2)oc2ccc(NS(=O)(=O)c3ccc(C)cc3)cc12	2.91µM*	2.91µM*	4.7%	2.2%[12.3 µM]
O=C(O)/C=C/C(=O)NC1CCCCC1	-3.7%	4.5%	-2.4%	1.8%
Cc1nc2cc(C)c(C)cc2s1	-6.1%	-5.1%	x	5.4%
CCCCCCN1C[C@H](n2cc(-c3ccc(F)cc3)nn2)[C@@H](O)C[C@@H]1c1ccc(Cl)cc1	u	16.4µM*	-5.2%	x
Oc1c(N=NC(=S)Nc2ccccc2F)c2ccccc2n1Cc1ccc(F)cc1	5.17µM*	2.31µM*	-0.6%	13.9%
COc1cccc(CNc2ccccc2O)c1OCc1ccccc1F	23.1µM*	u	x	11.0%
CCOC(=O)C1=C[C@@H](C(C)C)N(S(=O)(=O)c2ccc(C)cc2)[C@H]1c1ccc(C(F)(F)F)cc1	u	11.6µM*	0.4%	x
Cc1ccc(Cl)cc1N1CCN(S(C)(=O)=O)CC1	-18.2%	-16.0%	-1.7%	0.0%
CCc1nc2c(OCc3cccc(Cl)c3)cccn2c1N(C)C(=O)Nc1ccccc1OC	18.4µM*	23.1µM*	-1.0%	x
COc1ccc(C2NC(c3ccc4c(c3)OCO4)=CC(c3ccccc3O)N2)cc1OC (stereo not drawn)	12.6µM*	17.8µM*	-7.8%	4.7%
O=C(Nc1ccc2[nH]c(=O)c(=O)[nH]c2c1)c1cccc(F)c1	12.3%	-6.4%	-8.7%	0.0%
FC(F)(F)c1ccccc1-c1nc(NCc2cccs2)c2ccccc2n1	u	-25.6%	x	x
COc1ccccc1NC(=O)C1CCCN(c2nc(C)cc(C)n2)C1 (stereo not drawn)	3.2%	-0.2%	-27.6%	5.5%
O=C(NC1CCCCC1)C(c1ccco1)N(CCc1ccccc1)C(=O)C(F)(F)F (stereo not drawn)	23.1µM*	23.1µM*	0.2%	0.0%
Cc1cc(Oc2cc(NN3CCCCC3)c([N+](=O)[O-])cc2[N+](=O)[O-])c(C(=O)c2ccccc2)cc1Cl	20.6µM*	u	0.5%	x
Cc1ccc(S(=O)(=O)N2CCN(C(=O)CN3C(=O)c4ccc([N+](=O)[O-])cc4C3=O)CC2)c(C)c1	14.0%	0.9%	2.1%	0.8%[0.505 µM]
SMILES	DT40 TDP1 CPT	TDP1 cell noCPT	ClpP mod	TDP1 inh
CCOc1cc(O)c(-c2[nH]ncc2-c2nc(C)cs2)cc1CC	23.1µM*	20.6µM*	-7.9%	x
O=[N+]([O-])c1ccccc1-c1ccc(C(=S)N2CCCC2)o1	25.9µM*	u	x	5.9%
O=C(Nc1cc2c(cc1Cl)-c1ccc([N+](=O)[O-])cc1C2=NO)C(F)(F)F	u	23.1µM*	1.1%	x
CC1(C)c2ccccc2-n2c1cc1oc(=O)cc(O)c1c2=O	u	20.6µM*	x	5.2%
COc1cc(N2C(=O)C=CC2=O)c(OC)cc1Cl	1.84µM*	1.3µM*	x	-7.6%
COc1ccc(N2C(=O)N3[C@H](c4ccc(Br)cc4)[C@@H]4C(=O)N(C(C)(C)C)C(=O)[C@@H]4[C@]3(Cc3ccccc3)C2=O)cc1	-8.3%	-12.1%	0.4%	x
O=C(Nc1ccccc1)c1cccc(S(=O)(=O)N2CCCCC2)c1	-26.3%	8.1%	1.4%	0.0%
CCC(C)(C)n1nnnc1C(c1ccc(O)c(OC)c1)N1CCc2ccccc2C1 (stereo not drawn)	7.31µM*	13µM*	-0.1%	4.1%
NS(=O)(=O)c1ccc(S(=O)(=O)N2CCCC(c3ccccc3)C2)cc1 (stereo not drawn)	u	23.1µM*	-1.4%	x
CCC(=O)Nc1cccc(C(=O)c2ccc(C)c(C)c2)c1	-29.4%	20.6µM*	x	5.5%
Cc1ccc(Cc2c(-c3ccccc3)nc3cc(C)c(Br)c(C)n23)cc1	u	u	-1.9%	x
COc1ccc(OC)c(CNc2ncnc3onc(-c4ccc(Cl)cc4)c23)c1	2.59µM*	2.91µM*	-4.7%	9.0%
COc1cc(OC)c(C(=O)OC(C)C(=O)Nc2cccc(C(F)(F)F)c2)cc1OC (stereo not drawn)	23.1µM*	u	-5.1%	1.9%
COc1ccc(/C=C2/C(=N)N3C(=NC2=O)Sc2cc(S(C)(=O)=O)ccc23)cc1OC	1.3%	-19.9%	-0.8%	1.3%
O=C(NC(=S)NC1CCCCCCCCCCC1)c1cccnc1	u	14.6µM*	-0.9%	3.0%
COc1cc(-c2cnc3c(NC=O)cc(-c4ccc(S(C)(=O)=O)cc4)cn23)cc(OC)c1OC	16.4µM*	18.4µM*	-12.9%	x
COC(=O)[C@]12CCCCC=C1N(Cc1cccc3ccccc13)C(=O)[C@H](CC(=O)NCCc1ccccc1OC)C2	u	u	-5.7%	x
O=C(NCc1ccc(F)cc1)c1cc(C2CCCCN2S(=O)(=O)c2ccc(F)cc2F)on1 (stereo not drawn)	23.1µM*	u	-0.1%	x
O=[N+]([O-])c1ccccc1-c1ccc(C(=S)N2CCCCC2)o1	-17.7%	u	-0.1%	8.2%
Cc1ccc2c(CN3CCN(CCO)CC3)cc(=O)oc2c1	-11.2%	1.5%	-2.9%	5.0%
Cc1cc(C)c2c(c1)-c1c(ssc1=S)C(C)(C)N2C(=O)CN1C(=O)c2ccccc2C1=O	20.6µM*	u	-3.3%	3.5%
C#Cc1ccccc1OCCCN1CCC(C(O)(c2ccccc2)c2ccccc2)CC1	9.2µM*	8.2µM*	2.9%	x
CC(C)(C)N1C(=O)[C@H]2[C@@H](c3ccc(Br)cc3)N3C(=O)N(c4cccc(Cl)c4)C(=O)[C@@]3(Cc3ccccc3)[C@H]2C1=O	u	20.6µM*	2.6%	-0.4%
CCOc1ccc2[nH]c(=O)c(CN(CCO)C(=O)c3ccc(Br)cc3)cc2c1	u	-27.0%	31.6µM*	2.8%
Cc1ccc(N(C)S(=O)(=O)c2ccc3c(c2)CC(C)N3C(=O)C2CC2)cc1 (stereo not drawn)	u	u	-2.7%	-5.6%
COc1ccc(C2Nc3ccccc3C(=O)N2c2ccccc2)cc1COc1ccc(NC(C)=O)cc1 (stereo not drawn)	u	u	4.3%	3.0%
Nc1ncnc2c1nc(Cl)n2[C@@H]1O[C@H](CO)[C@@H](O)[C@@H]1O	1µM*	5.01µM*	-8.7%	0.5%
